Source: PubChem BioAssay
Shown are actives, neighbours in structure and some others; about 3.9% of the full set was active somewhere.
GPR32 ag – agonists of human resolvin D1 receptor DRV1 (GPR32). CHO-K1 GPR32 beta-arrestin PathHunter luminescence, 90 min; zero percent set by DMSO-only wells. O75388. hit rate 2.5% among 48,000. activation, % at 76.9 µM;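 active = activation of at least 60% and not above a set upper limit, about 1 call in 100 departs from these limits; inconclusive = activation of 40% to 60%, or above that upper limit; inactive = activation under 40%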
Target sequence (O75388 whole entry, looked up): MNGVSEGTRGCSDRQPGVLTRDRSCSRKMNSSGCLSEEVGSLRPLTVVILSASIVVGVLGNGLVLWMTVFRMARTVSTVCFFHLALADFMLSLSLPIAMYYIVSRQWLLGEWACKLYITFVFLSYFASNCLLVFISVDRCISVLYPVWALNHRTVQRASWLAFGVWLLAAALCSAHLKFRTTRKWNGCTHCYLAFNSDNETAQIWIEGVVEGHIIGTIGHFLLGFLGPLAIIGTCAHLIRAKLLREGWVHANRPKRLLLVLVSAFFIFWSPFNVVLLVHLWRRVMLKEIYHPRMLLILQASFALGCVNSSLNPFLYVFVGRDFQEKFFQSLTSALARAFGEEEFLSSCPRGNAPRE
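PathHunter beta-arrestin recruitment in CHO-K1 cells stably expressing ProLink-tagged GPR32. Cells were exposed to compound for 90 min at 37 C, then chemiluminescence was read after 1 h detection at ambient temperature; DMSO served as basal control.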
GALC G270D up – enhancers of human galactocerebrosidase G270D mutant activity in cells. P54803. 145M-Twi-hGALC-G270D cells (Twitcher mouse brain line with human GALC G270D), HMU-beta-Gal fluorescence, 48 h. AID 1159614. hit rate 0.1% among 45,000. Potency, µM (titrated, usually from 57.5 µM), usual class: activators; also: nearly all actives have a fitted effect of over 65% in size
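Fluorogenic HMU-b-Gal hydrolysis (0.1 mM final, pH 5.2 citrate-phosphate with 1 mg/mL sodium taurocholate; carbonate stop buffer) measures mutant GALC activity after compound treatment of live 145M-Twi Twitcher brain cells stably carrying human GALC-G270D, with wild-type GALC line alongside; activation sought.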
p53null 32C kill – p53 null cell cytotoxicity, permissive temperature; hit rate 0.62% among 55,000; AID 903; Potency, µM (doses to about 46.1 µM), hits mostly cytotoxic; H1299-neo p53 null cells, ATP luminescence, 24 h, 32C; also: nearly all actives have a fitted effect of over 55% in size
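Cytotoxicity: H1299-neo (no p53), 32C, 24 h treatment. Concentrations up to 46 uM. Readout cellular ATP, luminescence. Normalization to DMSO basal and tamoxifen 100 uM maximal kill.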
FH mod – Identification of activators of human fumarate hydratase by quantitative high-throughput screening; Fumarate hydratase, mitochondrial (Homo sapiens), P07954; hit rate 0.22% among 54,000; Potency, µM (series often up to 79.9 µM), actives largely listed as inhibitors; FH coupled MDH/diaphorase resazurin fluorescence, 15 min; also: the screen sought activators but most active calls are inhibition curves; nearly all actives have a fitted effect of over 45% in size
p53null 39C tox – kills p53 null cells at the nonpermissive temperature; H1299 p53-null (neo) cells, 39C, ATPlite viability, 24 h; Potency, µM (highest dose often 46.1 µM), hits mostly cytotoxic; hit rate 0.97% among 55,000; also: nearly all actives have a fitted effect of over 50% in size
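H1299 lung cancer cells, p53-null (H1299-neo) or expressing p53 A138V (H1299-p53A138V), were plated overnight at 37C, then exposed to compounds at up to 46 uM for 24 hr at 39C. Viability was read by ATP-based luminescence.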
NTMT1 inhibitor – inhibitors of human N-terminal methyltransferase NTMT1. NTMT1 MTase-Glo SAH luminescence, purified enzyme. Potency, µM (doses to about 114 µM), usual class: inhibitors. hit rate 2.5% among 59,000; also: nearly all actives have a fitted effect of over 65% in size
Target sequence (Q9BV86 whole entry, looked up): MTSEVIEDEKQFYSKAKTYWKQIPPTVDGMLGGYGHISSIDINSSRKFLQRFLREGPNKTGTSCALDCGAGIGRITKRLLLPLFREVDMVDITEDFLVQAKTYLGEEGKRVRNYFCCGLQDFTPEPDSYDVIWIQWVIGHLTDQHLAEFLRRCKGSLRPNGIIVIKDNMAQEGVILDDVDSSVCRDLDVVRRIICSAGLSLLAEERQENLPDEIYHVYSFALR
A number is an active result; ! = not active in a repeat; [ ] = remark or other dose. Unless noted, calls follow the shape of the dose curve; as a rule, active = well fitted curve in the direction sought with a large enough effect; inconclusive = small, poorly fitted or top-dose-only effect, or another doubt; inactive = no such curve, though single readings can be large; an effect the other way counts as inactive or inconclusive.

How did CCOc1ccc(CC(=O)NCCc2sc(-c3cccc(F)c3)nc2C)cc1 do in these assays?
GPR32 ag: 69; GALC G270D up: inactive; p53null 32C kill: inactive; FH mod: inactive; p53null 39C tox: inconclusive; NTMT1 inhibitor: inactive

How did Cc1cc(C(C#N)c2ccc(Cl)cc2)c(Cl)cc1NC(=O)c1cc(I)cc(I)c1O (stereo not drawn) do in these assays?
GPR32 ag: inactive; GALC G270D up: inactive; FH mod: inconclusive; NTMT1 inhibitor: 18µM!

Results for CC(=O)c1ccc(NC(=O)/C=C/c2ccc(C)o2)cc1 ?
GPR32 ag: inactive; p53null 32C kill: 13µM; p53null 39C tox: inconclusive

How did c1ccc(-n2ncc3c(NC4CCCC4)ncnc32)cc1 do in these assays?
GPR32 ag: inactive; GALC G270D up: inactive; p53null 32C kill: 15.8µM; FH mod: inactive; p53null 39C tox: inconclusive; NTMT1 inhibitor: inactive

How did COc1cc2c(NC3CCN(CC4CCCCC4)CC3)nc(N3CCCN(C(C)C)CC3)nc2cc1OCCCN1CCCCC1 do in these assays?
FH mod: inactive; NTMT1 inhibitor: inconclusive

What do the screens show for `COc1ccccc1NC(=O)c1cc2cc3ccc(OC)c(Cl)c3nc2s1`?
GPR32 ag: inactive; GALC G270D up: inactive; p53null 32C kill: inactive; FH mod: inactive; p53null 39C tox: inactive; NTMT1 inhibitor: 40µM

Results for O=C(Nc1ccc(-c2nc3ccccc3[nH]2)cc1)c1ccc2ncsc2c1 ?
NTMT1 inhibitor: inactive

What do the screens show for `COc1ccc(C2COc3cc(O)ccc3C2)c(O)c1OC` (stereo not drawn)?
FH mod: inactive; NTMT1 inhibitor: inactive

What do the screens show for `O=C(/C=C/n1cnc(-c2cc(C(F)(F)F)cc(C(F)(F)F)c2)n1)NNc1cnccn1`?
FH mod: inactive; NTMT1 inhibitor: inactive

How did Cc1ccc(-n2ncc3c(N4CCCCC4)ncnc32)cc1 do in these assays?
GPR32 ag: inconclusive; GALC G270D up: inactive; p53null 32C kill: 1.6µM; FH mod: inactive; p53null 39C tox: 6.3µM; NTMT1 inhibitor: inconclusive

What do the screens show for `CN(C)CCOc1ccc(-c2nc(-c3ccc4c(c3)CC/C4=N\O)c(-c3ccncc3)[nH]2)cc1`?
NTMT1 inhibitor: 28µM

How did O=C(Nc1ccc(S(=O)(=O)Nc2ncc(-c3ccccc3)s2)cc1)c1ccc2ccccc2c1 do in these assays?
NTMT1 inhibitor: inactive

How did CCCCC(=O)Nc1cccc(-c2nc3ccccc3s2)c1 do in these assays?
GPR32 ag: 91.8; GALC G270D up: inactive; p53null 32C kill: inactive; FH mod: inactive; p53null 39C tox: inactive; NTMT1 inhibitor: inactive

What do the screens show for `O=C(CSc1cn(CCNC(=O)c2c(F)cccc2F)c2ccccc12)Nc1ccc(F)cc1`?
GPR32 ag: inactive; GALC G270D up: inactive; FH mod: inactive; NTMT1 inhibitor: inactive

How did O=C(Cn1nnnc1-c1ccccc1F)Nc1ccc(OC(F)(F)F)cc1 do in these assays?
GPR32 ag: 75; GALC G270D up: inactive; p53null 32C kill: inactive; FH mod: inactive; p53null 39C tox: inactive; NTMT1 inhibitor: inactive

How did CCCCCCCCCCCCCCCCCCNC(=O)OC1CCN(C(=O)OC[C@H](COC(=O)N(Cc2cccc[n+]2CC)C(=O)c2ccccc2OC)OC)CC1 do in these assays?
GPR32 ag: inactive; GALC G270D up: inactive; FH mod: inactive; NTMT1 inhibitor: 50.1µM

How did COC(=O)C12C(=O)C(C)=C(O)C1(C)C(C)=CC1C34CCC(OC3=O)C(C)(C)C4CCC12C (stereo not drawn) do in these assays?
FH mod: inactive; NTMT1 inhibitor: inactive

What do the screens show for `CC(=O)OC[C@@]12[C@H](O)C[C@@H](C)[C@]3(C[C@@H](c4ccoc4)OC3=O)[C@H]1C[C@H](O)C[C@]21CO1`?
FH mod: inactive; NTMT1 inhibitor: inactive

How did CC(=O)OC1/C(C)=C/C(=O)C(OC(C)=O)C(C)(C)/C=C/C(C)C(=O)C2(OC(C)=O)CC(C)C(OC(=O)c3ccccc3)C12 (stereo not drawn) do in these assays?
FH mod: inactive; NTMT1 inhibitor: inactive[12.6 µM]

How did O=S(=O)(Nc1nc2n(n1)C(c1ccccc1)C=C(c1ccc(Cl)cc1)N2)c1ccccc1 (stereo not drawn) do in these assays?
GPR32 ag: 72; GALC G270D up: inactive; p53null 32C kill: inactive; FH mod: inconclusive; p53null 39C tox: inactive; NTMT1 inhibitor: inactive

What do the screens show for `Cc1cccc(CN2CCN(CC(=O)NCCc3ccc(Cl)cc3)C2=O)c1`?
GPR32 ag: 74.8; GALC G270D up: inactive; p53null 32C kill: inactive; FH mod: inactive; p53null 39C tox: inactive; NTMT1 inhibitor: inactive

Results for COc1ccccc1NC(=O)OCC1CCN(C(=O)OC(C)(C)C)CC1 ?
FH mod: inactive; NTMT1 inhibitor: inactive

Results for CCc1ccccc1N(CC)C(=O)c1cc2c(s1)-c1ccccc1SC2 ?
GPR32 ag: inactive; GALC G270D up: inactive; p53null 32C kill: inactive; FH mod: inconclusive; p53null 39C tox: 13µM; NTMT1 inhibitor: inactive

How did COc1ccccc1Cc1nc2ccccc2nc1SCC(=O)N1CCC(C)CC1 do in these assays?
GPR32 ag: 64.4; GALC G270D up: inactive; p53null 32C kill: inactive; FH mod: inactive; p53null 39C tox: inactive; NTMT1 inhibitor: inactive

Results for O=C(O[C@H]1[C@@H]2C=CO[C@@H](O[C@@H]3O[C@H](CO)[C@@H](O)[C@H](O)[C@H]3O)[C@@H]2[C@@]2(CO)O[C@@H]12)c1ccc(O)c(O)c1 ?
FH mod: inactive; NTMT1 inhibitor: inactive

Results for CCC(C)Nc1ncnc2c1cnn2-c1ccc(F)cc1 (stereo not drawn) ?
GPR32 ag: 65.1; GALC G270D up: inactive; p53null 32C kill: inconclusive; FH mod: inactive; p53null 39C tox: inconclusive; NTMT1 inhibitor: inactive

What do the screens show for `CNCCn1c(=O)c2cc(OC)c(OC)cc2c2cnc3cc4c(cc3c21)OCO4`?
NTMT1 inhibitor: inactive

What do the screens show for `O=C(CSc1nccn1Cc1ccc(Cl)cc1)Nc1nc2ccccc2s1`?
GPR32 ag: inactive; GALC G270D up: inactive; p53null 32C kill: inactive; FH mod: inactive; p53null 39C tox: 14.1µM; NTMT1 inhibitor: inactive
